Assay [1] can be described thus: BSK_4H_Eotaxin3: BioMAP Diversity Plus: 4H Assay for Eotaxin 3 Biomarker Activity (AID 2283000).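 On outcome: CCL26 protein level quantified by ELISA in parallel with SRB cytotoxicity check.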 The following applies: primary human endothelial cells (HUVEC); actives raise or lower the signal. Put shortly: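 ELISA quantitation of CCL26 (Eotaxin-3) protein from chemically dosed human vascular endothelial cells at 24 h; increases and decreases both scored relative to DMSO-treated baseline.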

Assay [2] deals with human Peroxisome Proliferator-activated Receptor alpha (PPARa), PPARA (gene 5465) (UniProt Q07869). The experiment in a line: ATG_PPARa_TRANS: Attagene TRANS-FACTORIAL HepG2 Assay for human Peroxisome Proliferator-activated Receptor alpha (PPARa) (AID 2283001; active means hit-call score of the fitted dose curve at least 0.9, where 1 is the maximum;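 on AC50: potency for gain of reporter signal over DMSO so agonist or activator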). Put shortly:
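Reporter transcripts quantified by RT-PCR plus capillary electrophoresis after 24 h treatment, fitted upward relative to DMSO. Cells: human HepG2 transiently carrying multiple GAL4-UAS reporter units driven by NR-Gal4 chimeras.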

Assay [3] has as its target human Peroxisome Proliferator-activated Receptor delta (PPARd), PPARD (gene 5467) (UniProt Q03181). Nature of the assay: ATG_PPARd_TRANS: Attagene TRANS-FACTORIAL HepG2 Assay for human Peroxisome Proliferator-activated Receptor delta (PPARd) (AID 2283002; active means hit-call score of the fitted dose curve at least 0.9, where 1 is the maximum). Put shortly: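 Cell-based TRANS reporter: HepG2, transient MRTU transfection, 24 h exposure. Readout = reporter mRNA (RT-PCR/CE, 6-FAM). Gain-of-signal fit vs DMSO control.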

Read-out in assay [4]: Intercellular Adhesion Molecule 1 (ICAM1), ICAM1 (gene 3383)
The experiment in a line: BSK_3C_ICAM1: BioMAP Diversity Plus: 3C Assay for Intercellular Adhesion Molecule 1 (ICAM1) Biomarker Activity (AID 2283003). The conditions noted are these: primary human endothelial cells (HUVEC); actives raise or lower the signal. A digest of the protocol:
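ELISA readout of ICAM1 in human umbilical vein endothelial cells in the 3C system, taken 24 h post-dose. Gain or loss of signal versus DMSO was fitted in both directions, with SRB total-protein staining run in parallel.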

For assay [5], the target named is human Retinoic Acid Receptor beta (RARb), RARB (gene 5915) (UniProt P10826). The experiment in a line: ATG_RARb_TRANS: Attagene TRANS-FACTORIAL HepG2 Assay for human Retinoic Acid Receptor beta (AID 2283004; active means hit-call score of the fitted dose curve at least 0.9, where 1 is the maximum). Put shortly:
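Fluorescent capillary-electrophoresis detection of GAL4-UAS reporter mRNA defines the endpoint, with induction over DMSO-treated wells scored as activity. Transiently transfected human hepatoma HepG2 cells expressing exogenous NR–Gal4 proteins are exposed to test chemicals for 24 h.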

In assay [6] the target is Retinoic acid receptor alpha (Homo sapiens) (UniProt P10276). The experiment in a line: ATG_RARa_TRANS: Attagene TRANS-FACTORIAL HepG2 Assay for human Retinoic Acid Receptor alpha (RARa) (AID 2283005; active means hit-call score of the fitted dose curve at least 0.9, where 1 is the maximum). A digest of the protocol: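 Reporter transcripts, measured by RT-PCR with fluorescent labeling and capillary electrophoresis after 24 h dosing, reflect activity of an exogenous human RARa–GAL4 fusion in transiently transfected HepG2. Fitted for increase relative to DMSO.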

Assay [7] is described as follows: BSK_3C_Proliferation: Cell Proliferation Assessment in the BioMAP Diversity Plus: 3C Assay (AID 2283006).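 On AC50: potency may reflect either rise or fall in cell number versus DMSO.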 The following applies: primary human endothelial cells (HUVEC). A digest of the protocol: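 Proliferation as total protein: sulforhodamine B (0.1%) stain of TCA-fixed subconfluent human umbilical vein endothelial cells, absorbance 560 nm, 48 h after dosing. Activity fitted in both directions against DMSO baseline.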

The target of assay [8] is Peroxisome proliferator-activated receptor gamma (Homo sapiens) (UniProt P37231). The experiment in a line: ATG_PPARg_TRANS: Attagene TRANS-FACTORIAL HepG2 Assay for human Peroxisome Proliferator-activated Receptor-gamma (PPARg) (AID 2283007; active means hit-call score of the fitted dose curve at least 0.9, where 1 is the maximum). A digest of the protocol:
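HepG2 cells are transiently transfected with GAL4-UAS reporter units driven by chimeric NR-Gal4 fusions and dosed for 24 h. Reporter mRNA is quantified by RT-PCR, 6-FAM labelling, HpaI digestion and capillary electrophoresis. Induction is scored against DMSO.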

Assay [9] concerns the target human RAR-related Orphan Receptor beta (RORb), RORB (gene 6096) (UniProt Q92753). The experiment in a line: ATG_RORb_TRANS: Attagene TRANS-FACTORIAL HepG2 Assay for human RAR-related Orphan Receptor beta (RORb) (AID 2283010; active means hit-call score of the fitted dose curve at least 0.9, where 1 is the maximum). A digest of the protocol:
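Read-out is reporter mRNA induction, quantified by RT-PCR with fluorescent capillary electrophoresis, 24 h post-dose in transiently transfected HepG2 expressing exogenous NR-Gal4 chimera. Activity fitted upward versus DMSO.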

Assay [10] concerns the target human RAR-related Orphan Receptor gamma (RORg), RORC (gene 6097) (UniProt P51449). Nature of the assay: ATG_RORg_TRANS: Attagene TRANS-FACTORIAL HepG2 Assay for human RAR-related Orphan Receptor gamma (RORg) (AID 2283011; active means hit-call score of the fitted dose curve at least 0.9, where 1 is the maximum). Put shortly:
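Chimeric RORg-Gal4 transactivation in transfected HepG2; 24 h exposure; RT-PCR/capillary electrophoresis readout of reporter mRNA, DMSO baseline.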

Assay [11] addresses Retinoic acid receptor RXR-alpha (Homo sapiens) (UniProt P19793). The experiment in a line: ATG_RXRa_TRANS: Attagene TRANS-FACTORIAL HepG2 Assay for human Retinoid X Receptor alpha (RXRa) (AID 2283012; active means hit-call score of the fitted dose curve at least 0.9, where 1 is the maximum). A digest of the protocol: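 TRANS format reporting activity of exogenous RXRa-Gal4 chimera in transiently transfected HepG2, 24 h exposure. Reporter transcripts quantified by RT-PCR with capillary electrophoresis, with gain of signal scored relative to DMSO.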

The target of assay [12] is human Thyroid Receptor alpha (THRa1), THRA (gene 7067) (UniProt P10827). Nature of the assay: ATG_THRa1_TRANS: Attagene TRANS-FACTORIAL HepG2 Assay for human Thyroid Receptor alpha (THRa1) (AID 2283014; active means hit-call score of the fitted dose curve at least 0.9, where 1 is the maximum). Put shortly:
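Measured here is mRNA from a GAL4-UAS reporter in transfected HepG2 cells carrying a Gal4-fused receptor, 24 h post-dose. DMSO served as negative control and baseline.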

Read-out in assay [13]: E-selectin (Homo sapiens) (UniProt P16581)
Nature of the assay: BSK_3C_Eselectin: BioMAP Diversity Plus: 3C Assay for Eselectin Biomarker Activity (AID 2283015).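 On outcome: cell surface E-selectin protein quantified by ELISA 24 h after dosing.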 The following applies: primary human endothelial cells (HUVEC); actives raise or lower the signal. Put shortly: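 Endpoint derived by bidirectional fitting against DMSO vehicle; signal is ELISA-detected E-selectin from primary HUVEC at 24 h post-dosing, with parallel SRB staining (0.1% SRB, 560 nm) flagging cytotoxicity.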

Read-out in assay [14]: Interleukin-1 alpha (IL1a), IL1A (gene 3552)
Nature of the assay: BSK_BE3C_IL1a: BioMAP Diversity Plus: BE3C Assay for Interleukin-1 alpha (IL1a) Biomarker Activity (AID 2283016). The conditions noted are these: primary human bronchial epithelial cells; actives raise or lower the signal. A digest of the protocol:
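IL-1a measured by ELISA after 24 h treatment of human primary bronchial epithelial cells, with gain or loss of signal fitted versus DMSO. Parallel cultures stained with SRB gauge overt cytotoxicity.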

Read-out in assay [15]: Monocyte Chemoattractant Protein-1 (MCP1), CCL2 (gene 6347)
Nature of the assay: BSK_3C_MCP1: BioMAP Diversity Plus: 3C Assay for Monocyte Chemoattractant Protein-1 (MCP1) Biomarker Activity (AID 2283017). The conditions noted are these: primary human endothelial cells (HUVEC); actives raise or lower the signal. A digest of the protocol:
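Using human vascular primary endothelium, researchers measured MCP-1 by ELISA 24 h after treatment, with DMSO serving as negative control for bidirectional fitting.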

Read-out in assay [16]: Monocyte Chemoattractant Protein-1 (MCP1), CCL2 (gene 6347)
Nature of the assay: BSK_4H_MCP1: BioMAP Diversity Plus: 4H Assay for Monocyte Chemoattractant Protein-1 (MCP1) Biomarker Activity (AID 2283018). The following applies: primary human endothelial cells (HUVEC); actives raise or lower the signal. A digest of the protocol: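 ELISA of MCP-1 (CCL2) 24 h after chemical dosing of HUVEC in the BioMAP 4H system. Gain or loss versus DMSO fitted; parallel SRB staining (560 nm) tracked overt cytotoxicity.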

Read-out in assay [17]: Human Leukocyte Antigen - DR isotype (HLADR), HLA-DRA (gene 3122)
Nature of the assay: BSK_3C_HLADR: BioMAP Diversity Plus: 3C Assay for Human Leukocyte Antigen - DR isotype (HLADR) Biomarker Activity (AID 2283019).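 On outcome: ELISA of cell-surface HLA-DR on HUVEC 24 h after dosing.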 The following applies: primary human endothelial cells (HUVEC); actives raise or lower the signal. Put shortly: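 Compound added to primary HUVEC cultures, 24 h incubation, then HLA-DR determined by ELISA; endpoint derived by bidirectional fitting relative to DMSO negative control.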

Assay [18] has as its target Nuclear receptor subfamily 1 group I member 2 (Homo sapiens) (UniProt O75469). The experiment in a line: ATG_PXR_TRANS: Attagene TRANS-FACTORIAL HepG2 Assay for human Pregnane X Receptor (PXR) (AID 2283008; active means hit-call score of the fitted dose curve at least 0.9, where 1 is the maximum). Put shortly:
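HepG2 transfected (FuGene 6) with GAL4-UAS reporter units + PXR-Gal4 chimera; dosed 24 h. Total RNA → oligo(dT) RT → PCR → 6-FAM primer extension → HpaI cut → CE. Gain-of-signal vs DMSO.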

Assay [19] concerns the target human Retinoic Acid Receptor gamma (RARg), RARG (gene 5916) (UniProt P13631). The experiment in a line: ATG_RARg_TRANS: Attagene TRANS-FACTORIAL HepG2 Assay for human Retinoic Acid Receptor gamma (RARg) (AID 2283009; active means hit-call score of the fitted dose curve at least 0.9, where 1 is the maximum). A digest of the protocol: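 Transactivation of exogenous RARg-Gal4 fusion measured as reporter transcript induction after 24 h in transfected HepG2 cells. RNA reverse-transcribed, amplified, fluorescently labeled and resolved by capillary electrophoresis; increase relative to DMSO.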

The target of assay [20] is human Retinoid X Receptor beta (RXRb), RXRB (gene 6257) (UniProt P28702). The experiment in a line: ATG_RXRb_TRANS: Attagene TRANS-FACTORIAL HepG2 Assay for human Retinoid X Receptor beta (RXRb) (AID 2283013; active means hit-call score of the fitted dose curve at least 0.9, where 1 is the maximum). A digest of the protocol:
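Readout is reporter transcript induction after 24 h dosing. It is measured by RT-PCR of total RNA followed by fluorescent capillary electrophoresis. HepG2 liver cells carry transfected multiple reporter units driven by an exogenous RXRb-Gal4 fusion; activity is relative to DMSO.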

Each structure is given as a SMILES string. Values joined by “and” are separate entries in the source; they are usually repeats but may differ in a detail not shown here. Equal entries are not always repeated. Results filed as inconclusive are left out. A structure can be active in one record and inactive in another. Active and inactive are the calls of the source. How the source made its calls, unless noted: active means hit-call score of the fitted dose curve at least 0.9, where 1 is the maximum; inactive means score below 0.9.

human Retinoic Acid Receptor gamma (RARg), RARG (gene 5916), sequence (P13631 whole entry, looked up, the tested form may be a part): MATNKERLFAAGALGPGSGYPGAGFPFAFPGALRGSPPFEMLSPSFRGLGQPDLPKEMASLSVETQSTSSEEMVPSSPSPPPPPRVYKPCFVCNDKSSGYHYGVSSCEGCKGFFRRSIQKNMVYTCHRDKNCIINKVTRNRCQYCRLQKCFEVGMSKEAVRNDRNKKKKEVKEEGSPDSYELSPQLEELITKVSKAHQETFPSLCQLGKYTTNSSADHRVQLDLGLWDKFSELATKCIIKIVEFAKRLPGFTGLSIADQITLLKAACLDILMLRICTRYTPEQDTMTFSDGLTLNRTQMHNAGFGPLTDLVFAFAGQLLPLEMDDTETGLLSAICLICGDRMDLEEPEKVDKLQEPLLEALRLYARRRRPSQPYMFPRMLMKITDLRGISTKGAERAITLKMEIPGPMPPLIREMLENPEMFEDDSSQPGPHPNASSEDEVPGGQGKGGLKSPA
human Peroxisome Proliferator-activated Receptor delta (PPARd), PPARD (gene 5467), sequence (Q03181 whole entry, looked up): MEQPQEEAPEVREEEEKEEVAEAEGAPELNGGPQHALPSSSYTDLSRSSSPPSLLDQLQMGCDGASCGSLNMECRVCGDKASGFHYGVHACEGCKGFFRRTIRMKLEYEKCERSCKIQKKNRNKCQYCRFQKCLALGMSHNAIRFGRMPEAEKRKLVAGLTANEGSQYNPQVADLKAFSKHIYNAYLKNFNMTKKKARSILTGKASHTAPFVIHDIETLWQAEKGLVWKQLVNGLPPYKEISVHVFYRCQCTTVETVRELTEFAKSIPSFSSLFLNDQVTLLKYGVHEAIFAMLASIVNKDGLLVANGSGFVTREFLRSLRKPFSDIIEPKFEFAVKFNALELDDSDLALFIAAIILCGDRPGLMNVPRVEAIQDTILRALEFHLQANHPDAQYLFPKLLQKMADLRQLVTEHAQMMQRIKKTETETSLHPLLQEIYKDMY
Nuclear receptor subfamily 1 group I member 2 (Homo sapiens), sequence (O75469 whole entry, looked up, the tested form may be a part): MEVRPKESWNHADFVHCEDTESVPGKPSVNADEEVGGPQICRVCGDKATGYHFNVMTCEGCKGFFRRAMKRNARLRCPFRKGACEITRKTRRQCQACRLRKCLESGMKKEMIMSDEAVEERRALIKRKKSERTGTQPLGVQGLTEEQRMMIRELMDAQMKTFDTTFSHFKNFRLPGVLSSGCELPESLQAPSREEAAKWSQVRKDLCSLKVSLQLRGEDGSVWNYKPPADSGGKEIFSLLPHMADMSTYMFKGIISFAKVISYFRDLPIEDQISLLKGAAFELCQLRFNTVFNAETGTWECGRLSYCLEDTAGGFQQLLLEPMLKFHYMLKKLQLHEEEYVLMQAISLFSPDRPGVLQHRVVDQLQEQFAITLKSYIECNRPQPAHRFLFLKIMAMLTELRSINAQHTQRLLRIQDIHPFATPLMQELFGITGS
human Thyroid Receptor alpha (THRa1), THRA (gene 7067), sequence (P10827 whole entry, looked up, the tested form may be a part): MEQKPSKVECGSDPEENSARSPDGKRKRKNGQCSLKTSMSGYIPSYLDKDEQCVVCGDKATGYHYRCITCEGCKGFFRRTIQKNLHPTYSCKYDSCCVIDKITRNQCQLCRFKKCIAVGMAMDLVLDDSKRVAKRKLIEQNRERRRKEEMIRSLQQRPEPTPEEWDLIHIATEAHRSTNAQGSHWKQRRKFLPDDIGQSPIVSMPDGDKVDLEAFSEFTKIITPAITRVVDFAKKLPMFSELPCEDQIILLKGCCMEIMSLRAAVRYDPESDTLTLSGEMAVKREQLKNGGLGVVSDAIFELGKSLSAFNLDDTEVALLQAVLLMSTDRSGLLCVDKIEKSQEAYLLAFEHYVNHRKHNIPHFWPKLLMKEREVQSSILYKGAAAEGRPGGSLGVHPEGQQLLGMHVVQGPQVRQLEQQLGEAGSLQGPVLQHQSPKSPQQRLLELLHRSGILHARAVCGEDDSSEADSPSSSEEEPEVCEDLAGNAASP
Peroxisome proliferator-activated receptor gamma (Homo sapiens), sequence (P37231 whole entry, looked up, the tested form may be a part): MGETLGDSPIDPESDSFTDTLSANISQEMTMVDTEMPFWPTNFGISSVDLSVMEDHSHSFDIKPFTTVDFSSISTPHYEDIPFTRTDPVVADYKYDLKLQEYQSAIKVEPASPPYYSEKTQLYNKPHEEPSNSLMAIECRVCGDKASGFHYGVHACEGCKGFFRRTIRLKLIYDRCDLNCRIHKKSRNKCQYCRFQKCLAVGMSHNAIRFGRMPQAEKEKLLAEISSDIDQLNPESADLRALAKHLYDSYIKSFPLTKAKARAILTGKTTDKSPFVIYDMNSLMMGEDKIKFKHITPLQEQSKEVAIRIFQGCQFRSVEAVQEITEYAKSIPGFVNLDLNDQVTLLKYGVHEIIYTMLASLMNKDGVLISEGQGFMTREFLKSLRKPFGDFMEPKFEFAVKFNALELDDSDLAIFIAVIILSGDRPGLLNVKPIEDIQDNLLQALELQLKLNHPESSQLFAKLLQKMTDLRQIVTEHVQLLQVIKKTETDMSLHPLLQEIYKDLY
human Retinoid X Receptor beta (RXRb), RXRB (gene 6257), sequence (P28702 whole entry, looked up, the tested form may be a part): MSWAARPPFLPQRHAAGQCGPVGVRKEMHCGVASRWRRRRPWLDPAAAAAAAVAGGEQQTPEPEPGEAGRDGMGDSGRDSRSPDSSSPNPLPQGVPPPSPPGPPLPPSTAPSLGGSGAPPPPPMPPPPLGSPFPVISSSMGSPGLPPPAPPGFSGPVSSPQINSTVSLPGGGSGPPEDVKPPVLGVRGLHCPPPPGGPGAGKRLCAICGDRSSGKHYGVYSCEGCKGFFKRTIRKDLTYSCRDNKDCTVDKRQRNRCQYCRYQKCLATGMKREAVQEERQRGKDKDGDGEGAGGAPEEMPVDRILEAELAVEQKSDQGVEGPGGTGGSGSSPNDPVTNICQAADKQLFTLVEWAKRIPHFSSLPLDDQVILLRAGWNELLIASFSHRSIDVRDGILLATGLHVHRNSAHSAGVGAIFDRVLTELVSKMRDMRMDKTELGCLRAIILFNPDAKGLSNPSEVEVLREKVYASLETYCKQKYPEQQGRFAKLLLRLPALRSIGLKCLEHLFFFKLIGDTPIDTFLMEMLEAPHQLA
human RAR-related Orphan Receptor beta (RORb), RORB (gene 6096), sequence (Q92753 whole entry, looked up, the tested form may be a part): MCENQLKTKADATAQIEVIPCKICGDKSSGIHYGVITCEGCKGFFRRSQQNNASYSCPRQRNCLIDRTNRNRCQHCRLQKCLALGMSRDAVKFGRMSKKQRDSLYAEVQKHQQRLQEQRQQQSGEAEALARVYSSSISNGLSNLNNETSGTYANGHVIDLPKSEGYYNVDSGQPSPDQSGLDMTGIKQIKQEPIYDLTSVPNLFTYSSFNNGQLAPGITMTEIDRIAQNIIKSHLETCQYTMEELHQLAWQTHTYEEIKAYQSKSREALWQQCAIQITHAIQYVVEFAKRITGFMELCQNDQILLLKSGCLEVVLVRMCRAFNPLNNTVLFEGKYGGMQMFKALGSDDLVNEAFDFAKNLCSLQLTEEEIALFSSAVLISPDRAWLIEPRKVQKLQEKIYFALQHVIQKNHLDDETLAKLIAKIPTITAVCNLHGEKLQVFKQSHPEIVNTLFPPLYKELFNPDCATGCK
E-selectin (Homo sapiens), sequence (P16581 whole entry, looked up): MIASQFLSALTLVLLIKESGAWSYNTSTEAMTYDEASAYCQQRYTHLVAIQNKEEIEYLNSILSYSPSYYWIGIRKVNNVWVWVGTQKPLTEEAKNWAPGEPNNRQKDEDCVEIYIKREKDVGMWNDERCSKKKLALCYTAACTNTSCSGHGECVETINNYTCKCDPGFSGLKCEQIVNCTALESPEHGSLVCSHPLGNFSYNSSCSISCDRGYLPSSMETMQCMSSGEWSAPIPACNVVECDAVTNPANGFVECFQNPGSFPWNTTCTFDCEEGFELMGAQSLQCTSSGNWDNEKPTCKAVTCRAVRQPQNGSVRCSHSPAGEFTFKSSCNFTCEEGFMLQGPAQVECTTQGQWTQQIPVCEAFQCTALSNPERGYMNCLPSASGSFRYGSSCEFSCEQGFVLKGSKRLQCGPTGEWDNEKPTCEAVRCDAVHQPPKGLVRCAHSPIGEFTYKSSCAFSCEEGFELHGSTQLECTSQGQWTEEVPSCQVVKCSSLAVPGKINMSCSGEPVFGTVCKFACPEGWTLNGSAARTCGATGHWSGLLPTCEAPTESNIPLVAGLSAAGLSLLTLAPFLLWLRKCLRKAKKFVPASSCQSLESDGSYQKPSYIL
human RAR-related Orphan Receptor gamma (RORg), RORC (gene 6097), sequence (P51449 whole entry, looked up, the tested form may be a part): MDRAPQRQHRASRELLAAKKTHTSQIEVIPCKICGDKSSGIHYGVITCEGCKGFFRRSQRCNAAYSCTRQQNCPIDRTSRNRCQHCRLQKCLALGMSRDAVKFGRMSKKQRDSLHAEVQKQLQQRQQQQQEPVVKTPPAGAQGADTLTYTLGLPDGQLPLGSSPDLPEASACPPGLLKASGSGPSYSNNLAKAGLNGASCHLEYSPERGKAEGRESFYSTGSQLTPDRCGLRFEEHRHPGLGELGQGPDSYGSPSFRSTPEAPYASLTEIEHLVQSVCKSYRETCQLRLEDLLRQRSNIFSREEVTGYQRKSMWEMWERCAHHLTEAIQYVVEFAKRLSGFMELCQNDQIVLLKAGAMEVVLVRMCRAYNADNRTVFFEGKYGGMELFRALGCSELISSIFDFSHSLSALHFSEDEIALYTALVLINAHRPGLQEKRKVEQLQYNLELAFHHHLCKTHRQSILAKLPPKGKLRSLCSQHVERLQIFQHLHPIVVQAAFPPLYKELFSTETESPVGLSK
Retinoic acid receptor RXR-alpha (Homo sapiens), sequence (P19793 whole entry, looked up, the tested form may be a part): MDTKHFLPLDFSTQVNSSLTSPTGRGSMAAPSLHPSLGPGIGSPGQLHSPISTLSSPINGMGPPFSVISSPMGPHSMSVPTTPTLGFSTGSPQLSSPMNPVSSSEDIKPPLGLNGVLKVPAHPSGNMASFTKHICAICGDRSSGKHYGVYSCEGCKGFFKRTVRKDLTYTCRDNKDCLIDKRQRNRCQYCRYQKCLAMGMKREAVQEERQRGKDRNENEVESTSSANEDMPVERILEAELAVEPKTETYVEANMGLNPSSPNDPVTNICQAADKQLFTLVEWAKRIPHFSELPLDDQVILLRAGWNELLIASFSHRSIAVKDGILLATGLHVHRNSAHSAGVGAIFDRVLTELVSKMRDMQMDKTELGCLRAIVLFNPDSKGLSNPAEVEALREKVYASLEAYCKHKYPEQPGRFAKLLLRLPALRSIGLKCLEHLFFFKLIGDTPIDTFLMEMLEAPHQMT

As for `O=P(O)(O)CCC(F)(F)C(F)(F)C(F)(F)C(F)(F)C(F)(F)C(F)(F)C(F)(F)C(F)(F)F`, the AC50 in [1] is 41.5 µM (active) and 28.8 µM (active); in [7] it was 30 µM (active) and 30.1 µM (active). Moreover, the molecule was classed as inactive in assay [2], in assay [3], in assay [4], in assay [5], in assay [6] and in assay [8]. For the same molecule, the call in assay [9], in assay [10], in assay [11], in [12], in assay [13] and in [14] was inactive. Besides, the result in assay [15], in assay [16] and in assay [17] was inactive.

Turning to `O=C(CC(=O)C(F)(F)C(F)(F)C(F)(F)F)c1cccs1`, the AC50 in assay [1] is 34.6 µM (active) and 39.1 µM (active); in [2], 13.3 µM (active) and 14.1 µM (active); in [4] it was 46.2 µM (active) and 50 µM (active); in assay [7], 15.1 µM (active) and 16.5 µM (active); in [8] it was 5.3 µM (active) and 10.5 µM (active); in assay [18], 13.9 µM (active). Further, the AC50 in assay [13] is 51.4 µM (active) and 52.5 µM (active); in [14] it was 29.5 µM (active) and 28.9 µM (active); in assay [15], 40 µM (active) and 41.2 µM (active); in assay [16], 23.5 µM (active) and 29.1 µM (active); in assay [17] it was 24.1 µM (active) and 24.6 µM (active). In addition, the call in assay [6], in assay [18], in [19], in assay [9], in assay [11] and in assay [20] was inactive. In addition, the molecule was called inactive in assay [12].

For the molecule `O=C(O)CCC(F)(F)C(F)(F)C(F)(F)C(F)(F)C(F)(F)F`, the result in assay [1], in [2], in assay [3], in assay [4], in assay [7] and in assay [8] was inactive. Besides, the call in assay [18], in assay [9], in [11], in assay [20], in assay [13] and in [14] was inactive. The result in assay [15], in assay [16] and in assay [17] was inactive. Also, the AC50 in assay [8] is 82.5 µM (active).

With `O=C(c1ccccc1)c1ccccc1`, the result in [1], in assay [2], in [3], in assay [4], in [5] and in [7] was inactive. Besides, the molecule was called inactive in assay [18], in assay [19], in [9], in [10], in assay [13] and in assay [14]. The outcome in assay [15], in assay [16] and in assay [17] was inactive. In assay [18], the AC50 was 100 µM (active).

Regarding `Oc1ccc(Cc2ccccc2O)cc1`, the AC50 was 149 nM (active) in assay [1] and 15.9 µM (active) in assay [7]. Further, the outcome in [1], in assay [2], in assay [3], in assay [4], in [7] and in [8] was inactive. Also, the call in assay [18], in assay [11], in [12], in [13], in [14] and in assay [15] was inactive. The result in assay [16] and in [17] was inactive.

As a reminder, the AC50 is the concentration at which the activity in the assay is half-maximal.

Source of the values: PubChem BioAssay (EPA / NIEHS).
